The results in this text go back to ChEMBL document CHEMBL1157539, “Thousands of chemical starting points for antimalarial lead identification” (Nature, 2010).

Broadly, the Inhibition is the drop in the measured response relative to a control, in per cent.

Holding throughout (assay type): functional
Assay [1] concerns Plasmodium falciparum. The assay can be described thus: GSK_TCMDC: Inhibition of Plasmodium falciparum 3D7 in whole red blood cells, using parasite LDH activity as an index of growth. Test compounds present at 2uM.
Assay [2] has as its system Plasmodium falciparum. The assay can be described thus: GSK_TCMDC: Inhibition of Plasmodium falciparum Dd2 in whole red blood cells, using parasite LDH activity as an index of growth. Test compounds present at 2uM.
Another assay relates to HepG2. The assay can be described thus: GSK_TCMDC: Percent inhibition of human HepG2 cell line. Test compounds present at 10uM.

With `COc1cccc(NC(=O)[C@H](C(C)C)n2c(=O)[nH]c3ccccc3c2=O)c1`, the Inhibition with Plasmodium falciparum [1] was found to be 100%; in the assay with Plasmodium falciparum [2], 100%; in the assay on HepG2 it was 0%.
On to `COc1ccc(-n2ccnc2)cc1CNC1CCN(CC2Cn3c(=O)ccc4ccc(F)c2c43)CC1.O=C(O)C(F)(F)F` (stereo not given), for which the Inhibition turned out to be 99% with Plasmodium falciparum [1], 18% in the assay on Plasmodium falciparum [2] and 25% in the assay on HepG2.
Consider `CCn1c2ccccc2c2cc(C=NN=c3cc(C)[nH]c4ccccc34)ccc21`, for which the figures for the Inhibition in the assay on Plasmodium falciparum [1], with Plasmodium falciparum [2] and in the assay with HepG2 were 100%, 97% and 19%, respectively.
In the case of `Cc1cc(N2CCCC2)nc(Nc2ccc(NC(=O)C3CCCC3)cc2)n1`, the values for the Inhibition with Plasmodium falciparum [1], in the assay on Plasmodium falciparum [2] and in the assay with HepG2 were 100%, 81% and 27%, respectively.
`Cc1cccc2nc(-c3cccc(-c4cccc(NC(=O)CNc5ccc(C(N)=O)cc5)c4)c3)[nH]c12`: the Inhibition is listed as 100% with Plasmodium falciparum [1], 56% with Plasmodium falciparum [2] and 15% in the assay with HepG2.
In the same order, the values of `COc1ccc(CNCc2ccsc2)cc1-c1ccc(OC)c(S(=O)(=O)NCCN2CCCC2)c1.O=C(O)C(F)(F)F` are 97%, 62% and 18%.
The matching figures for `CCC(NC[C@@H](O)[C@H](Cc1ccccc1)NC(=O)c1cc(C2CCCC2)cc(N2CCCC2=O)c1)c1cccc(Cl)c1.Cl` (stereo not given in full): 100%, 97% and 7%.
The matching figures for `Cc1cccc2nc(-c3ccc(-c4cccc(CNCCNC(=O)c5ccnn5C)c4)s3)[nH]c12.O=C(O)C(F)(F)F`: 100%, 87% and 17%.
For the molecule `O=C(NC1c2ccccc2Oc2ccccc21)c1ccccc1O`, the Inhibition in the assay with Plasmodium falciparum [1] turned out to be 95%; with Plasmodium falciparum [2] it was 0%; in the assay with HepG2, 0%.
As for `CN1CCC(Oc2ccc(CN3CC[C@H](NC(=O)c4ccc(F)c(F)c4)C3)c3ccccc23)C1.O=C(O)C(F)(F)F` (stereo not given in full), the Inhibition with Plasmodium falciparum [1] was 91%; in the assay with Plasmodium falciparum [2], 27%; with HepG2 it was 20%.
The matching figures for `COc1ccc(CN2CCC(C(=O)Nc3cccc(-c4cccc(Cl)c4)c3)CC2)cc1O`: 91%, 0% and 25%.
For the molecule `Cl.O=c1cc(NCCCNCc2cc(Br)cs2)[nH]c2ccccc12`, the Inhibition is 85% in the assay with Plasmodium falciparum [1], 5% in the assay with Plasmodium falciparum [2] and 11% with HepG2.
As for `N=C(N)Nc1nc(-c2cccc(NC(=O)Cc3ccccc3)c2)cs1`, the Inhibition in the assay on Plasmodium falciparum [1] is 99%; with Plasmodium falciparum [2] it was 9%; in the assay with HepG2, 1%.
The matching figures for `O=C(Nc1cccc(CN2CCCN(Cc3ccsc3)CC2)c1)c1ccc(Cl)c(Cl)c1.O=C(O)C(F)(F)F`: 98%, 20% and 36%.
As to `COc1cc(C)nc2ccc(NC(=O)Nc3cccc4ccccc34)cc12`, the Inhibition in the assay on Plasmodium falciparum [1] stood at 91%; with Plasmodium falciparum [2], 48%; in the assay on HepG2, 27%.
Take `CCCNC(=O)C1Cc2c([nH]c3ccc(Br)cc23)C2(CCN(CCc3ccccc3)CC2)N1` (stereo not given): the Inhibition in the assay on Plasmodium falciparum [1] is 99%; in the assay on Plasmodium falciparum [2], 49%; in the assay on HepG2, 16%.
The matching figures for `O=C1COc2ccccc2N1C/C=C(\CN1CCC(c2ccccc2)CC1)c1cc(Cl)cc(Cl)c1`: 91%, 72% and 14%.
Take `CC(=O)c1ccc(-c2ccc(C(=O)NCCCCN3CCC(c4ccc5c(c4O)CCCC5)CC3)cc2)cc1`: the Inhibition with Plasmodium falciparum [1] is listed as 100%; in the assay with Plasmodium falciparum [2] it was 83%; in the assay on HepG2, 87%.
In the same order, the values of `CN(C)[C@@H]1C(O)=C(C(N)=O)C(=O)[C@@]2(O)C(O)=C3C(=O)c4c(O)ccc(C#Cc5ccccn5)c4C[C@H]3C[C@@H]12.Cl` are 92%, 75% and 17%.
In the case of `COc1cc(NC(=O)N2CCc3ccc(OCCC4CCCN4C)cc32)cc(C(F)(F)F)c1.O=C(O)C(F)(F)F` (stereo not given), the Inhibition in the assay with Plasmodium falciparum [1] is on record as 100%; with Plasmodium falciparum [2] it was 42%; with HepG2, 5%.
The matching figures for `N#Cc1cccc(NC(=O)NC2CCN(CCCCCNC(=O)/C=C/c3ccc(Cl)c(Cl)c3)CC2)c1`: 100%, 7% and 31%.
In the same order, the values of `CN1CCN(c2ccnc3ccc(NC(=O)Cc4ccc(OCc5ccccc5)cc4)cc23)CC1` are 100%, 89% and 6%.
For `COc1cccc(C2CCN(CCN3CCC(CNC(=O)c4ccc(-c5ccc(C(F)(F)F)cc5)cc4)CC3)CC2)c1`, the Inhibition in the assay with Plasmodium falciparum [1] was found to be 100%; in the assay with Plasmodium falciparum [2] it was 42%; in the assay with HepG2 it was 41%.
On to `O=C(/C=C/c1ccc(Cl)c(Cl)c1)NCCCCCN1CCCC(CNC(=O)c2sc3ccccc3c2Cl)C1` (stereo not given), for which the Inhibition turned out to be 98% in the assay with Plasmodium falciparum [1], 0% with Plasmodium falciparum [2] and 42% with HepG2.
In the same order, the values of `CCN(CC)CCCC(C)N=c1cc(C=Cc2ccccc2Cl)[nH]c2cc(Cl)ccc12.O=P(O)(O)O` (stereo not given) are 99%, 77% and 0%.
As for `CC(C)c1sc(-c2ccc(C(C)(C)C)cc2)nc1C(=O)NCCCN1CCCC1=O`, the Inhibition with Plasmodium falciparum [1] was 96%; in the assay on Plasmodium falciparum [2], 92%; with HepG2 it was 0%.
In the same order, the values of `Cn1cnc(CCNC(=O)c2cccc(-c3cccc(-c4nc5cc(C(F)(F)F)ccc5[nH]4)c3)c2)c1` are 100%, 45% and 37%.
The matching figures for `CC(C)c1ccc(NC(=O)c2cccc(CN3CCCN(Cc4cccc(C#N)c4)CC3)c2)cc1.O=C(O)C(F)(F)F`: 93%, 15% and 48%.
The matching figures for `COc1ccc2nccc([C@@H](O)CN3CCC(NC(=O)/C=C/c4ccc5ccccc5n4)CC3)c2c1`: 91%, 9% and 12%.
On to `Cc1nn(-c2ccnc3cc(Cl)ccc23)c(C)c1C(=O)NCc1cc(Cl)cc(Cl)c1`, for which the figures for the Inhibition in the assay on Plasmodium falciparum [1], in the assay on Plasmodium falciparum [2] and with HepG2 were 97%, 53% and 0%, respectively.
